From PubChem BioAssay AID1159580 (chemical genetic matrix, 2015)
About 2,000 (36%) of roughly 5,500 compounds were called active. Roughly 18% stayed inconclusive and do not appear here. Rule as the data show it: active = normalized growth mostly below about 0.91 (no sharp cut-off); inconclusive = no clear call, values can overlap the other calls; inactive = mostly above about 0.92. Some of the results follow.

Experiment: chemical genetic growth profiling, strain panel (AID 1159580);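 also: tested at 20 µM; growth read once vehicle control cultures reached saturation at 30 °C; 1 = growth at the plate median or of vehicle wells; lower values mean less growth of the strain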
Details: growth OD

Measured: normalized growth

COc1ccc(C(=O)CN2CCN(c3cc(C)nc4ccccc34)CC2)cc1
inactive: S. cerevisiae deletion strains, locus YAL013W, strain DEP1, active compounds read low 1.01 | S. cerevisiae deletion strains, locus YBR229C, strain ROT2, active compounds read low 1.01 | S. cerevisiae deletion strains, locus YCL061C, strain MRC1, active compounds read low 1 | S. cerevisiae deletion strains, locus YDL101C, strain DUN1, active compounds read low 0.968 | S. cerevisiae deletion strains, locus YDL134C, strain PPH21, active compounds read low 0.994 | S. cerevisiae deletion strains, locus YDR150W, strain NUM1, active compounds read low 0.982 | S. cerevisiae deletion strains, locus YEL061C, strain CIN8, active compounds read low 0.979 | S. cerevisiae deletion strains, locus YGR078C, strain PAC10, active compounds read low 1 | S. cerevisiae deletion strains, locus YHR030C, strain SLT2, active compounds read low 0.905 | S. cerevisiae deletion strains, locus YHR087W, strain rtc3, active compounds read low 0.994 | S. cerevisiae deletion strains, locus YJL187C, strain SWE1, active compounds read low 1 | S. cerevisiae deletion strains, locus YJR043C, strain POL32, active compounds read low 1 | S. cerevisiae deletion strains, locus YJR075W, strain HOC1, active compounds read low 1.01 | S. cerevisiae deletion strains, locus YLR039C, strain RIC1, active compounds read low 0.956 | S. cerevisiae deletion strains, locus YLR058C, strain SHM2 (second series), active compounds read low 1.01 | S. cerevisiae deletion strains, locus YLR085C, strain ARP6, active compounds read low 0.987 | S. cerevisiae deletion strains, locus YLR262C, strain YPT6, active compounds read low 0.942 | S. cerevisiae deletion strains, locus YML094W, strain GIM5, active compounds read low 0.957 | S. cerevisiae deletion strains, locus YMR219W, strain ESC1, active compounds read low 0.997 | S. cerevisiae deletion strains, locus YMR263W, strain SAP30, active compounds read low 1.04 | S. cerevisiae deletion strains, locus YMR307W, strain GAS1, active compounds read low 1.09 | S. cerevisiae deletion strains, locus YNL153C, strain GIM3, active compounds read low 1.01 | S. cerevisiae deletion strains, locus YNL298W, strain CLA4 (second series), active compounds read low 0.975 | S. cerevisiae deletion strains, locus YNL322C, strain KRE1, active compounds read low 0.998 | S. cerevisiae deletion strains, locus YNR030W, strain Alg12, active compounds read low 0.994 | S. cerevisiae deletion strains, locus YOL006C, strain TOP1, active compounds read low 0.995 | S. cerevisiae deletion strains, locus YPL055C, strain LGE1, active compounds read low 1.01 | S. cerevisiae deletion strains, locus YPL241C, strain CIN2, active compounds read low 1.05 | S. cerevisiae deletion strains, locus YPR135W, strain CTF4, active compounds read low 0.944 | S. cerevisiae strains, strain wild type, active compounds read low 1
